# From PubChem
# A selection: hits, their analogues and other compounds. The true share with any hit is near 3%.
# USP1 inh: Inhibitors of USP1/UAF1: Primary Screen | recombinant USP1/UAF1, Ub-Rhodamine cleavage fluorescence | Potency, µM (top dose mostly 57.1 µM), without a hit: at the highest dose activity change, negative = inhibition, hits mostly inhibitors | actives 0.23% (n = 390,000) | AID 743255, 2014 | Ubiquitin carboxyl-terminal hydrolase 1 (Homo sapiens), O94782; also: % is scaled to controls: 0 for no effect and ±100 for the full control effect; nearly all actives have a fitted effect of over 60% in size
#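 USP1/UAF1 complex at 1 nM was preincubated with compound for 15 min at room temperature, then Ub-Rho substrate (150nM final) was added. Fluorescence (480/540 nm) was read kinetically, 6 reads every 60 seconds.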
# PTAP TSG101 blk: qHTS Assay for Iinhibitors of HIV-1 Budding by Blocking the Interaction of PTAP/TSG101; Tumor susceptibility gene 101 protein (Homo sapiens), Q99816; Fluorescence polarization, FITC-PTAP peptide / Tsg101 binding; Potency, µM (highest dose often 115 µM), without a hit: at the highest dose activity change, negative = inhibition, usual class: inhibitors; 340,000 tested, under 10 active; active = well fitted inhibition curve with a large enough effect in the main read-out, with a control signal flat, not every such curve was filed as active; inconclusive = small, poorly fitted or top-dose-only effect, or effect the other way, or a change in a side signal; inactive = no such curve, though single readings can be large or run the other way; also: % of control where 0% means no effect
# Target sequence (Q99816 whole entry, looked up): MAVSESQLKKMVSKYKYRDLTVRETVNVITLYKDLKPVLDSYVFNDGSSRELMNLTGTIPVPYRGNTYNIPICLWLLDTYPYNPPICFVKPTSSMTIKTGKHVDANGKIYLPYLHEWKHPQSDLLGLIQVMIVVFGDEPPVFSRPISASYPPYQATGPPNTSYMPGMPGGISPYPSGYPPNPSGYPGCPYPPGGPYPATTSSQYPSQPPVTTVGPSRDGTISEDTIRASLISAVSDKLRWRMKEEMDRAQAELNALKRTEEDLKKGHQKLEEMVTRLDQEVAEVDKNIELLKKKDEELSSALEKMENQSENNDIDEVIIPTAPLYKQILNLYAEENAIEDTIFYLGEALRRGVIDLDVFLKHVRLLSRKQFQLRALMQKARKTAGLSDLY
#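 Compounds were pin-transferred onto Tsg101 binding domain (10 uM final) in HEPES pH 7.5 buffer, then FITC-PTAP peptide was added at 50 nM final. After 20 min at RT, polarization reported peptide displacement across a qHTS concentration series.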
# PLK1 PBD block: qHTS for Inhibitors of PLK1-PDB (polo-like kinase 1 - polo-box domain): Primary Screen; Serine/threonine-protein kinase PLK1 (Homo sapiens), P53350; Plk1 PBD binding of FITC phosphopeptide, fluorescence polarization; Potency, µM, without a hit: max response, negative = inhibition, usual class: inhibitors; actives 2.8% (n = 360,000); AID 720504, 2013; also: series mostly up to about 57 µM; % is scaled to controls: 0 for no effect and ±100 for the full control effect; nearly all actives have a fitted effect of over 65% in size
# KAT2A inh: qHTS Assay for Inhibitors of GCN5L2 | Histone acetyltransferase KAT2A (Homo sapiens), Q92830 | GCN5L2 HAT assay, ThioGlo1 CoA-SH fluorescence | Potency, µM (highest dose often 58.9 µM), inactives show top-dose activity change, negative = inhibition, usual class: inhibitors | actives 0.21% (n = 390,000); also: % is scaled to controls: 0 for no effect and ±100 for the full control effect
#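 ThioGlo1-coupled HAT assay: 20nM GCN5L2, 70uM acetyl-CoA, 75uM H3(1-25) peptide, pH 7.5. Fluorescence read at 340/540nm at start and after 20 min at room temperature.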
# VDR inhibitor: Inhibitors of the vitamin D receptor (VDR): qHTS; Vitamin D3 receptor (Homo sapiens), P11473; actives 0.93% (n = 400,000); VDR-SRC2-3 peptide fluorescence polarization, 2 h; Potency, µM, without a hit: max response, negative = inhibition, hits mostly inhibitors; also: % is scaled to controls: 0 for no effect and ±100 for the full control effect
#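 Signal is fluorescence polarization, reporting how far test compounds block the interaction of VDR with the SRC2-3 coregulator peptide after a 2 h room-temperature incubation.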
# The depositor's hits bear a star; ? = inconclusive; / = no result given. Unless noted, calls follow the shape of the dose curve; as a rule, active = well fitted curve in the direction sought with a large enough effect; inconclusive = small, poorly fitted or top-dose-only effect, or another doubt; inactive = no such curve, though single readings can be large; an effect the other way counts as inactive or inconclusive. Potency is read from the fitted curve at half-maximal effect.
SMILES,USP1 inh,PTAP TSG101 blk,PLK1 PBD block,KAT2A inh,VDR inhibitor
O=C(CSCc1cnn(-c2ccccc2)c1-n1cccc1)NCc1cccc(Cl)c1,-10%,/,/,-4%,10%
Fc1ccc(-c2nn3c(C4COc5ccccc5O4)nnc3s2)cc1 (stereo unspecified),-20%,0%,21µM*,-1%,?
O=C(c1cccc(F)c1)N1CCC[C@@]2(CCN(c3cccc(-c4ccccc4)c3)C2)C1,/,/,/,-14%,45µM*
Cc1ccc(CCNC(=O)c2c3c(nc4ccccc24)C(=O)N(C2CCCCC2)C3)cc1,-4%,/,/,-7%,16%
Cc1ccc(SCCCCN2CCNCC2)cc1,-16%,-7%,17µM*,-3%,-14%
CCOC(=O)c1ccccc1NC(=O)CSc1cn(CC(=O)N2CCCCC2)c2ccccc12,-1%,/,/,-7%,5%
CCCCN1C(=O)C(NC(=O)c2ccc(C(C)(C)C)cc2)(C(F)(F)F)C(C(=O)OC)=C1C (stereo unspecified),?,/,/,-12%,0%
Cc1cc(C)c(C#N)c(SCc2nnc(-c3ccccc3)o2)n1,-23%,-1%,-15%,-6%,-13%
COc1ccc(C2C(C(N)=O)=C(C)Nc3nc(-c4ccccc4Cl)nn32)cc1 (stereo unspecified),-7%,/,/,1%,-4%
Clc1ccc(-n2nnc(-c3nccs3)n2)cc1Cl,-29%,0%,27µM*,-20%,-20%
Cc1ccc(S(=O)(=O)C(C#N)c2nc3ccccc3nc2N2CC(C)OC(C)C2)cc1C (stereo unspecified),-16%,-7%,38µM*,-7%,1%
Nc1nn(-c2ccccc2)nc1C(=O)OCc1c(F)cccc1Cl,-17%,/,/,-9%,-3%
Oc1ccc(Br)cc1-c1cc(-c2ccccc2Cl)[nH]n1,-7%,-8%,24µM*,-10%,?
CC(C)CCCCCCCCCCCCC(=O)NCC(=O)NC1C(C)OC(Nc2ncnc3nc[nH]c23)C(O)C1O (stereo unspecified),-13%,0%,-4%,/,-17%
Cc1ccc(S(=O)(=O)c2cn(CC(=O)Nc3cccc(C)c3)c3cc4c(cc3c2=O)OCO4)cc1,-18%,/,/,-3%,3%
CCC(O)(CC)C(=O)N/N=C/c1cc(Br)cc(Br)c1O,-9%,-8%,-2%,-7%,4%
O=C(N/N=C\c1ccc(Cl)s1)c1ccc(Cn2cccn2)o1,-3%,-4%,27µM*,-5%,71µM*
Cc1ccc(S(=O)(=O)N2[C@@H](c3ccc(C(C)(C)C)cc3)C(C(=O)O)=CC[C@H]2c2ccc(Cl)cc2)cc1,?,-9%,21µM*,?,?
CC(=O)c1ccc(NC(=O)c2nc3ccccc3n(C)c2=O)cc1,-8%,/,/,-6%,-6%
CN1CCN(NS(=O)(=O)c2ccc(Cl)s2)CC1,0%,-1%,8.4µM*,0%,?
Cc1ccccc1OCC(=O)N/N=C/c1ccccn1,-16%,-1%,30µM*,-6%,-21%
CCc1ccc(N2CC(C(=O)N/N=C/c3ccccc3)CC2=O)cc1 (stereo unspecified),?,-4%,27µM*,/,?
COC(=O)[C@H](COC(C)(C)C)NC(=O)O[C@H]1C(=O)c2cc(OC)ccc2O[C@@H]1c1ccc(OC)c(Br)c1,/,/,/,/,0%
Cc1ccc(NC(=O)c2cc(N3C(=O)C=CC3=O)ccc2N2CCOCC2)cc1Cl,-21%,-1%,4.7µM*,?,45µM*
CCCC1=C(C(=O)OCC)C(c2cc(Cl)cc(OC)c2OCC(=O)OCC)NC(=O)N1 (stereo unspecified),-17%,-5%,30µM*,-5%,-8%
Cc1c(N(C)S(=O)(=O)c2cc(C(=O)NCC3CCCO3)ccc2Cl)c(=O)n(-c2ccccc2)n1C (stereo unspecified),-3%,-2%,-2%,-2%,1%
CN(CC(=O)Nc1c(Cl)cccc1Cl)C(=O)Cc1ccc2c(c1)CCC2,-11%,0%,15µM*,-5%,?
O=C(O)CCN1C(=O)/C(=C/c2cn(-c3ccccc3)nc2-c2cccs2)SC1=S,?,?,30µM*,4%,?
CNCc1ccccc1Sc1cc(O)ccc1O,-22%,-1%,5.3µM*,-13%,35µM*
Cc1ccc(C2CC(c3cccs3)=NN2C(=O)CCl)cc1 (stereo unspecified),-6%,-2%,?,-21%,?
